Among the data in PubChem BioAssay (NCATS) are Potency and outcome values, retold here.

Results filed as inconclusive are left out. Calls of active or inactive are those of the source. Calls come from the whole dose curve; as a rule, active = well fitted curve in the direction sought with a large enough effect; inconclusive = small, poorly fitted or top-dose-only effect, or another doubt; inactive = no such curve, though single readings can be large; an effect the other way counts as inactive or inconclusive.

A short description of assay [1]: qHTS to identify inhibitors of the type 1 interferon - major histocompatibility complex class I in skeletal muscle: primary screen against the NCATS LOPAC collection (AID 1347405).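 Note: human myoblasts with HiBiT tag on endogenous HLA-B stimulated by IFN-beta; lytic HiBiT luminescence reporting HLA-B protein level.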 Note: potency is the fitted concentration of half-maximal effect. Summed up: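 HLA-B HiBiT myoblasts, IFN-b 4 ng/ml, dexamethasone-free medium; compounds 7-pt 1:4.3 titration, top 46 uM final; 24 h at 37 C; Nano-Glo HiBiT lytic reagent, 10 min RT, luminescence.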
(qHTS replaces the single test concentration by a dilution series.)

The nature of assay [2]: qHTS for inhibitors of adenylyl cyclases using a fission yeast platform: a pilot screen against the NCATS LOPAC library (AID 1347410). In short, it runs like this: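 GFP from fbp1-GFP reporter, read by Acumen laser cytometry, indicates AC inhibition in fission yeast expressing AC9, GNAS and PDE4D2. Cells grown 18 h in the dark at 30C with compounds, final up to 57 uM.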
Assay [3] is described as follows: Validation qHTS assay for inhibitors of Activation Induced Cytidine Deaminase (AID): UDG Counterscreen signal (AID 1347427). Summed up:
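Fluorescence at 560 nm excitation, 665 nm emission reports UDG signal after 250 mM NaOH (2x) addition and 30 min. Enzymes (AID 1 uM, UDG 2 U/mL, at 4/3x) preincubated 10 min with compound, then 4 h with 4x 250 nM DJC20/DJC23 substrate at room temperature.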

Assay [4] deals with Single-stranded DNA cytosine deaminase (Homo sapiens) (UniProt Q9GZX7). The assay can be described thus: Validation qHTS assay for inhibitors of Activation Induced Cytidine Deaminase (AID): AID signal (AID 1347429). Note: potency is the fitted concentration of half-maximal effect. In short, it runs like this: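 AID+UDG coupled FRET deamination; cpds up to 114 uM final; DJC20/DJC23 substrate, 4 hr RT; NaOH stop, 30 min RT; read Ex 540/Em 590.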
Single-stranded DNA cytosine deaminase (Homo sapiens), sequence (Q9GZX7 whole entry, looked up): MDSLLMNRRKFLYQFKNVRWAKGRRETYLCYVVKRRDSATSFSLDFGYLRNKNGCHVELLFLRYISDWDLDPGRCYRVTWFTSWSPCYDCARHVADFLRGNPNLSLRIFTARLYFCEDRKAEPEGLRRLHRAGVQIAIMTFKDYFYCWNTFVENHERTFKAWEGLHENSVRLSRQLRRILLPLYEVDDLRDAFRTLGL

A short description of assay [5]: Primary qHTS for inhibitors of La Crosse Virus (LACV) - induced cell death in SH-SY5Y cells (AID 1508616). Note: potency is the fitted concentration of half-maximal effect. In short, it runs like this:
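Cytopathicity rescue screen: compounds pinned onto SH-SY5Y cells, which are then infected with LACV (MOI 0.01) and held 6 days at 37C. Percent activity is scaled between infected DMSO control and uninfected DMSO control.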

Assay [6] can be described thus: qHTS to identify inhibitors of the type 1 interferon - major histocompatibility complex class I in skeletal muscle: primary screen against the NCATS Mechanism Interrogation Plate v5.0 (MIPE) Libary (AID 1347411). Note: nearly all actives have a fitted effect of over 65% in size. In short, it runs like this: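 HLA-B HiBit myoblasts, dexamethasone-free medium + 4 ng/ml IFN-b, 24 h compound, 11-pt 1:3 from 46 uM final. Readout: Nano-Glo HiBiT lytic luminescence after 10 min lysis, RT.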

Assay [7] has as its target Calcium and integrin-binding protein 1 (Homo sapiens) (UniProt Q99828). Put plainly: Validation qHTS for Identification of Calcium Integrin Binding protein 1 (CIB1) Competitor (AID 1508618). In short, it runs like this: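 Fluorescence polarization with 1 uM CIB1-GST and 100 nM FITC-alphaIIb peptide in HEPES pH 7.4, NaCl, 5 mM CaCl2, Tween20. Compounds at up to 114 uM final, preincubated with protein 15 min; read after 15 min more at RT.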

Assay [8] in a line: qHTS for Activators of p53 Stress Response Pathway screened against the NCATS CANVASS Library (AID 1347388). In short, it runs like this:
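p53RE-bla HCT-116 cells (4000/well) were plated 5 h at 37C, exposed to compounds for 16 h at 37C over an 11-point concentration series, then loaded with CCF4 for 2 h at room temperature; 460/530 nm emission ratio read.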

Assay [9] can be described thus: qHTS assay for small molecule disruptors of mitochondrial membrane potential screened against the NCATS CANVASS Library (AID 1347389). Note: nearly all actives have a fitted effect of over 60% in size. Note: potency is the fitted concentration of half-maximal effect. Summed up:
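Red/green fluorescence ratio read-out: J-aggregates ex 540/em 590 nm, monomers ex 490/em 535 nm. HepG2, 1 hr compound treatment, then 30 min Mito-MPS dye at 37C. 11-pt qHTS concentration series.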

Assay [10] in a line: qHTS for activators of dead-cell proteases activity screened against the NCATS CANVASS Library (AID 1347392).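 Note: luminescence from protease leaking out of membrane-damaged cells cleaving impermeant substrate; rising signal means more cytotoxicity.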 Summed up: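 Cytotoxicity in HepG2 cells was assessed by released protease cleaving AAF-aminoluciferin, with luminescence as signal. Exposure lasted 5 h at 37C across an 11-point series.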
Assay [11] can be described thus: qHTS for inhibitors of ER calcium dysfunction: SERCaMP assay screened against the NCATS CANVASS Library (AID 1347393). Note: nearly all actives have a fitted effect of over 40% in size. Note: potency is the fitted concentration of half-maximal effect. In short, it runs like this:
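qHTS in SH-SY5Y reporter cells: 16 h compound pretreatment, 4 h thapsigargin, then secreted Gaussia luciferase measured by luminescence.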

A short description of assay [12]: Vero-766 cells viability qHTS against the NCATS CANVASS Library: Counterscreen for Zika virus inhibition assay (AID 1347394). Note: nearly all actives have a fitted effect of over 60% in size. Note: potency is the fitted concentration of half-maximal effect. In short, it runs like this: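 CellTiter Glo luminescence measured cytotoxicity after 72 h at 37C in uninfected Vero 766 cells, plated at 1000 cells/well. Compounds were applied in an 11-point series. Wells without cells defined 100% inhibition.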

Assay [13] in a line: qHTS for inhibitors of Wild type Zika virus screened against the NCATS CANVASS Library (AID 1347396).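 Note: ATP luminescence of surviving cells so rescue from viral cell killing; series mostly up to about 46 µM.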 In short, it runs like this: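 Vero 766 (African green monkey) cells, 1000 per well, attached overnight, then compounds were added in an 11-point series before wild-type Zika virus infection. After 72 h at 37C, cell viability was read as CellTiter Glo luminescence.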
A short description of assay [14]: Viability qHTS for inhibitors of the SERCaMP assay screened against the NCATS CANVASS Library (AID 1347400). Note: nearly all actives have a fitted effect of over 70% in size. Note: potency is the fitted concentration of half-maximal effect. In short, it runs like this:
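CellTiter-Glo luminescence readout after 48 h compound exposure (11-pnt qHTS series) of SH-SY5Y-GLuc SERCaMP MJH297 cells seeded at 1000 cells/well; bortezomib positive control.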

Assay [15] in a line: Redox Reaction Profiling qHTS: Assay Interference Panel against the NCATS CANVASS Library (AID 1347401). In short, it runs like this: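 Quantitative HTS over an 11-point series was run in HEPES pH 7.3 with 50 mM NaCl, 200 uM DTT and 5 uM resazurin. Initial and 15-min resorufin fluorescence readings were taken.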
Assay [16] addresses Protein phosphatase 1D (Homo sapiens) (UniProt O15297). The assay can be described thus: RapidFire Mass Spectrometry qHTS Assay for Modulators of WT P53-Induced Phosphatase 1 (WIP1) (AID 1347424).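 Note: amount of dephosphorylated VEPPL-S-QETFS peptide product formed by WIP1; series mostly up to about 63 µM.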 In short, it runs like this: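 Mass-spectrometric measurement of dephosphorylated peptide after a 5 min room-temperature reaction of 10 nM WIP1 with 2 uM phosphopeptide, following 1 h compound preincubation in 30 mM MgCl2 buffer.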

The target is the same in assay [17]. The assay can be described thus: Rhodamine-PBP qHTS Assay for Modulators of WT P53-Induced Phosphatase 1 (WIP1) (AID 1347425). Summed up: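 WIP1 (5 nM final) was preincubated with compound for 1 hour at room temperature. It then dephosphorylated 10 uM VEPPL-pS-QETFS peptide in Tris-HCl pH 7.5 with 30 mM MgCl2. Released Pi was detected by 10 uM Rh-PBP fluorescence (ex 525/em 598 nm) read at 1-min intervals for 11 min, as delta f1 - f0.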

In assay [18] the target is Calcium and integrin-binding protein 1 (Homo sapiens) (UniProt Q99828). Put plainly: Primary qHTS for Identification of Calcium Integrin Binding Protein 1 (CIB1) Competitor (AID 1508620).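 Note: GST tagged CIB1 binding a fluorescein labelled alphaIIb integrin peptide tracer; top concentration of the series differs between compounds.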 Summed up:
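Fluorescence polarization competition: CIB1-GST (1 uM final) preincubated with compound 15 min at room temperature, then FITC-labeled alphaIIb peptide (100 nM final) added for another 15 min. Polarization read at Ex 480/Em 540.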

Calcium and integrin-binding protein 1 (Homo sapiens), sequence (Q99828 whole entry, looked up): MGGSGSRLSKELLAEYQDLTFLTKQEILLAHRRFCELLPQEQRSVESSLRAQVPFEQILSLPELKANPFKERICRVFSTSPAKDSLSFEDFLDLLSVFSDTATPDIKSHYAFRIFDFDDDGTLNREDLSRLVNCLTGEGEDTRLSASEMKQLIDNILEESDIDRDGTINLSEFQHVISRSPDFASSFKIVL
Protein phosphatase 1D (Homo sapiens), sequence (O15297 whole entry, looked up): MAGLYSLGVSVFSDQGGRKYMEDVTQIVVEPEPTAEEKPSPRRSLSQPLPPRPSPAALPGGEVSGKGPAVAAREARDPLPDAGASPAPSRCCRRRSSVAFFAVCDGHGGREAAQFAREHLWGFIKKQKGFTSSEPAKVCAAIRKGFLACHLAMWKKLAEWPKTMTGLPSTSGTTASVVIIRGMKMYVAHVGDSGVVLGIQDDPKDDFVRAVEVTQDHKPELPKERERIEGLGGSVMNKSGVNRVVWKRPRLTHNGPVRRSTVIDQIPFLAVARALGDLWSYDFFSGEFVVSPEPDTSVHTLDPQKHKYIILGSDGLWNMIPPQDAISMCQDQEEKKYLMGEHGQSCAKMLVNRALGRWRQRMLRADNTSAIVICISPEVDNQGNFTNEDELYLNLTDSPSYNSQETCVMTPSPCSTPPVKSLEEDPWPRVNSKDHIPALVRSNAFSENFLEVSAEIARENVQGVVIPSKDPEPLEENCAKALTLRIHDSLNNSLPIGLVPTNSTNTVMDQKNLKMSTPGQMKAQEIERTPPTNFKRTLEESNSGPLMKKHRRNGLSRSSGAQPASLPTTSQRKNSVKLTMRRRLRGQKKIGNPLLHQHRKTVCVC

As for `O=c1[nH]c2cc([N+](=O)[O-])c([N+](=O)[O-])cc2[nH]c1=O`, the Potency entry in [1], in [3], in [4] and in assay [5] was “inactive” throughout. In [2], the result was inactive.
Turning to `O=C(Nc1cccc(C(=O)Nc2ccc(S(=O)(=O)O)c3cc(S(=O)(=O)O)cc(S(=O)(=O)O)c23)c1)Nc1cccc(C(=O)Nc2ccc(S(=O)(=O)O)c3cc(S(=O)(=O)O)cc(S(=O)(=O)O)c23)c1`, the Potency entry in assay [1], in assay [3], in [4] and in assay [5] was “inactive” throughout. Besides, in assay [2], the result was inactive.
On to `c1ccc(-c2ccccn2)nc1`, for which the Potency result in assay [1], in assay [3], in assay [4] and in [5] was “inactive” each time. Further, the result in [2] was inactive.
On to `Cc1ccc(O)c(N=Nc2ccccc2)n1`, for which the Potency result in [1], in assay [3], in [4] and in assay [5] was “inactive” each time. The compound was called inactive in assay [2].
In the case of `Nc1ccn([C@@H]2O[C@H](CO)[C@@H](O)[C@@H]2O)c(=O)n1`, the Potency result in [1] was “inactive”.
Turning to `NCCCCC(=O)O`, the Potency entry in assay [1], in assay [3], in [4] and in assay [5] was “inactive” throughout. Further, the outcome in assay [2] was inactive.
In the case of `Cn1c(=O)c2[nH]c(-c3ccccc3)nc2n(C)c1=O`, the Potency entry in assay [1], in [3] and in assay [4] was “inactive” each time. The compound was called inactive in assay [2].
In the case of `CCN1/C(=C/C(C)=O)Sc2ccc(OC)cc21`, the Potency entry in assay [1], in assay [6], in [3], in assay [4] and in [5] was “inactive” in each case. The result in [2] and in assay [7] was inactive.
Take `CN1CCc2ccccc2Cc2[nH]c3ccccc3c2CC1`: the Potency entry in assay [1], in [3] and in assay [4] was “inactive” in each case. Also, in assay [2], the result was inactive.
Take `O=C1C(SCCO)=C(SCCO)C(=O)c2ccccc21`: the Potency in assay [1] and in assay [4] was 10 µM (active) in each case. Also, in [2], the call was inactive. In assay [3], the Potency entry is “inactive”.
For the compound `Oc1cc(O)cc(/C=C/c2ccc(O)c(O)c2)c1`, the Potency result in [1], in [6], in assay [3] and in [4] was “inactive” throughout. The result in assay [2] was inactive. Also, the Potency in assay [5] is 3.16 µM (active).
On to `O=C(O)c1cc(O)c(O)c(O)c1`, for which the result in assay [8], in assay [10], in assay [13], in [15] and in assay [17] was inactive. The Potency entry in assay [9], in assay [11], in assay [12], in assay [14], in [16] and in assay [5] was “inactive” each time. For the same compound, in [18], the Potency result is “inactive”.
In the case of `O=C1NC(=O)c2c1c(-c1ccccc1)cc1[nH]c3ccc(O)cc3c21`, the Potency in assay [1] was 14.1 µM (active). Besides, in assay [2], the outcome was inactive.
Take `Oc1ccccc1O`: the Potency result in assay [1], in [3] and in [4] was “inactive” each time. For the same compound, in [2], the result was inactive. For the same compound, the Potency in [5] was 2 µM (active).
For the compound `O=C(Nc1ccc2c(c1)CCN(Cc1ncn[nH]1)C2)c1ccccc1-c1ccc(C(F)(F)F)cc1`, the Potency entry in assay [1], in assay [6] and in assay [18] was “inactive” each time. Further, the result in assay [2] and in assay [7] was inactive.
`O=c1cc(-c2ccccc2)oc2c(O)c(O)ccc12`: the result in assay [8], in assay [10], in assay [15], in assay [2] and in [7] was inactive. For the same compound, the Potency is 18.6 µM (active) in assay [9], 38.4 µM (active) in assay [11], 23.4 µM (active) in assay [12] and 34 µM (active) in assay [14]. Moreover, the Potency result in assay [1] is “inactive”.
